PubChem BioAssay AID1022 (Emory University Molecular Libraries Screening Center, 2008)
In all, about 220,000 compounds went through this assay and about 3,300 (1.5%) were called active. What follows is part of a selection rich in actives, with near analogues and random picks from the rest. Values without a mark were called inactive.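 Rule for the calls: active = compounds that cut the protein-peptide binding signal by more than 50% relative to plate controls in a single-dose test; inactive = the rest.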

Target: Induced myeloid leukemia cell differentiation protein Mcl-1 (Homo sapiens) (UniProt Q07820)
Sequence (Q07820 whole entry, looked up): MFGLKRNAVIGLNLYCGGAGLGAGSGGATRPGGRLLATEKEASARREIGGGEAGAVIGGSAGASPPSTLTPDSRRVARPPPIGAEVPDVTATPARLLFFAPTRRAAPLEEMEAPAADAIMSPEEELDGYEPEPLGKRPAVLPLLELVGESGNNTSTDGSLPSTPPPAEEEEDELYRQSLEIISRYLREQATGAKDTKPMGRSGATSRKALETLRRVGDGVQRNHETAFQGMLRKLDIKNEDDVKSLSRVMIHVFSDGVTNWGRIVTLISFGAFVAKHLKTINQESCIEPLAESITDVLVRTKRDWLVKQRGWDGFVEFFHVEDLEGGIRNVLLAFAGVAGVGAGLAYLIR
Assay: Mcl-1/Noxa binding inhibitors, primary screen, biochemical, TR-FRET, 1536-well (AID 1022);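 note: His-tagged Mcl-1 with rhodamine Noxa BH3 peptide and terbium anti-His antibody; 0% = Mcl-1 plus Noxa peptide wells and 100% = peptide-only wells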
Settings: TR-FRET Mcl-1/Noxa peptide binding, 2 h; at 21.7 µM; stronger effect = higher value

| Structure (SMILES) | inhibition |
| --- | --- |
| CCCCNC(=O)OCCSCCS(=O)(=O)c1ccc(Cl)cc1 | -6.78% |
| Cc1cc(C(=O)Nc2ccccc2N2CCOCC2)c2ccccc2n1 | -3.21% |
| COC(OC)c1ccnc(SCc2ccccc2Cl)n1 | 2.7% |
| CC(=O)c1c(C)[nH]c(=S)c(C#N)c1-c1ccc(F)cc1 | -4.64% |
| CC(C)CNC(=S)NC(=O)c1ccc(Cl)cc1 | 62.4% (active) |
| O=C(Cn1nnc(-c2ccccc2)n1)N/N=C/c1ccc(-c2ccc(Cl)cc2)o1 | 54.1% (active) |
| Cc1cc(=O)n2[nH]c(-c3sccc3-n3c(C)ccc3C)cc2n1 | 50.6% (active) |
| CC(=O)NC1C(OCc2ccccc2)OC(COC(C)=O)C(OC(C)=O)C1OC(C)=O (configuration not stated) | 10.8% |
| O=C(CS(=O)(=O)c1ccc(C(F)(F)F)cn1)NNC(=O)c1ccccc1 | -2.05% |
| CC(C)C(NC(=O)c1ccc(Cl)cc1)C(=O)O (configuration not stated) | 1.56% |
| Cc1ccc(C(=O)Nc2cccc3ncccc23)cc1[N+](=O)[O-] | 10.6% |
| Cc1ccc(C)c(SCc2nc3sc(C(=O)O)c(C)c3c(=O)[nH]2)c1 | 7.18% |
| N#Cc1ccccc1CN1C(=O)S/C(=C/c2cccn2-c2cccc(C(=O)O)c2)C1=O | 66.4% (active) |
| C=CCN1CC(C)/C(=N\O)CC1C (configuration not stated) | 9.5% |
| N#C/C(=C\N1CCOCC1)S(=O)(=O)c1ccc(Cl)cc1 | -9.31% |
| CC(=O)N1C(=O)/C(=C2\SC(=S)N(NC(=O)c3ccc(O)cc3)C2=O)c2ccccc21 | 94.5% (active) |
| C=CCn1c(SCC(=O)CC(=O)OCC)nc2cc(C(=O)N3CCC(C(N)=O)CC3)ccc2c1=O | -5.71% |
| CCOC(=O)C1C(c2ccc(OC)c(OC)c2)c2c([nH][nH]c2=O)CC1(C)O (configuration not stated) | -16.2% |
| CC(NCc1ccccc1OC1CCCC1)c1ccccc1 (configuration not stated) | -3.22% |
| Cc1ccc(NNC(=O)c2c(F)cccc2Cl)cc1Cl | 0.81% |
| Nc1nnn(CC(=O)N/N=C/c2ccccc2)n1 | -7.14% |
| CCS(=O)(=O)C1=NSC2=NC(=O)/C(=C\c3cc(C)n(-c4cccc(OC)c4)c3C)C(=N)N21 | 37.6% |
| CC(C)(C)c1ccc(NC(=O)COC(=O)CCc2nc3ccccc3c(=O)[nH]2)cc1 | 0.96% |
| COC(=O)c1ccc(COc2ccc(/C=N/NC(=O)C(=O)Nc3ccc(OC)cc3)cc2OC)o1 | -4.48% |
| O=C(Nc1ccc(Cl)cc1)c1ccsn1 | 11.5% |

| Structure (SMILES) | inhibition |
| --- | --- |
| COc1ccc(CS(=O)/C(Cl)=C(/Cl)C(=O)Nc2ccc(OC)nc2)cc1 (configuration not stated) | 43.3% |
| CCOC(=O)c1c(NC(=S)NC)sc2c1CCCC2 | 11.9% |
| O=C(Nc1ccc(S(=O)(=O)Nc2nccs2)cc1)c1cc(-c2ccncc2)nc2ccccc12 | 89.7% (active) |
| COc1ccc(CN2CCOC2=O)cc1OC | 6.85% |
| COc1cccc2c(O)cc(=O)n(C)c12 | -20.5% |
| COc1ccc(OC)c(Nc2nc(-c3ccc(O)c(O)c3)cs2)c1 | 69.2% (active) |
| Cc1occc1C(=O)NNC(=S)NCC(C)C | -22.4% |
| Cc1ccc(NS(=O)(=O)c2ccc(N/N=C/c3ccccc3OCC(=O)O)c([N+](=O)[O-])c2)c(C)c1 | 56.7% (active) |
| Cc1ccc(/C=N/NC(=O)CN2CCN(Cc3ccccc3)CC2)s1 | 14.9% |
| O=C(Nc1ccccc1)c1nnsc1S(=O)(=O)c1ccc(Cl)cc1 | 68.7% (active) |
| COc1ccc2c(c1)C(=C(C#N)C#N)C(=O)N2CCc1ccccc1 | -4.33% |
| C/C=C\C=C\C(=O)N1CC2(CC(c3cccc(NC(=O)/C(C)=C\C)c3)=NO2)C[C@H]1C(N)=O (some centres not stated) | -3.38% |
| O=C(Nc1ccc(Cl)cc1)N1CCc2[nH]c3ccccc3c2C1 | 104% (active) |
| Cc1ccc(/C=C/C(=O)Nc2ccc([N+](=O)[O-])c(NC(=O)/C=C/c3ccc(C)o3)c2)o1 | 88.8% (active) |
| O=C(Nc1ccc(F)cc1)N1CCN(c2ccc(F)cc2)CC1 | -20.8% |
| COc1cc(OC)c(C(=O)Nc2ccccc2-c2ccccc2)cc1OC | 2.98% |
| NC(=O)c1c(NC(=O)CSc2nc(N)cc(=O)[nH]2)sc2c1CCCC2 | 39.5% |
| COc1ccc(S(=O)(=O)Nc2ccc(O)c(Sc3nc4ccccc4s3)c2)cc1 | 21.8% |
| CC/C=C/C(=O)N1CC2(CC(c3cccc(NC(=O)CC)c3)=NO2)C[C@H]1C(N)=O (some centres not stated) | -7.66% |
| Cc1cc(OCCCCOc2ccc(C#N)cc2)ccc1[N+](=O)[O-] | 5.03% |
| O=C(Nc1nnc(SCc2ccccc2)s1)c1ccco1 | -9.36% |
| CC(C)(C)NC(=O)NCc1ccco1 | 8.79% |
| COc1ccc(N2C(=O)CC(Sc3n[nH]c(-c4ccc(C)cc4)n3)C2=O)cc1 (configuration not stated) | 36% |
| CN(C)c1ccc(/C=C/C(=O)c2ccc(O)cc2)cc1[N+](=O)[O-] | 20.5% |
| Fc1ccccc1OCCSc1nc2ccccc2o1 | 60.4% (active) |

| Structure (SMILES) | inhibition |
| --- | --- |
| CC(=O)N1N=C(c2ccncc2)OC1(Cc1ccccc1)Cc1ccccc1 | 5.2% |
| CC(=O)Nc1ccc(NC(=O)CSc2ncnc3c2cnn3Cc2ccccc2)cc1 | 9.1% |
| Cc1c(NC(=O)C(=O)N/N=C/c2cccs2)c(=O)n(-c2ccccc2)n1C | -17.4% |
| S=c1[nH]nc(-c2cccnc2)n1/N=C/C(Cl)=C\c1ccccc1 | 32.3% |
| Cc1ccc(NN=Nc2nc3c([nH]2)c(=O)n(C)c(=O)n3C)cc1 | 55.6% (active) |
| O=C(O)c1ccc(NC(=O)c2cn(-c3ccccc3)nc2-c2ccc(Cl)cc2)cc1 | 17.5% |
| CC(=O)NC(=S)Nc1ccc(NC(=O)c2cccnc2)cc1 | 1.75% |
| O=C(Nc1ccccc1)N1CCN(C2c3ccccc3-c3ccccc32)CC1 | -0.05% |
| Nc1nc(SCc2ccccc2Cl)n[nH]1 | -21.7% |
| Cc1nc(-c2ccc(Cl)cc2)sc1C(=O)NN | -14.8% |
| CCOc1ccc(NC(=S)NC(=O)/C=C/c2ccc(OC)cc2)c([N+](=O)[O-])c1 | 63.1% (active) |
| O=C(Cn1cnc2c(cnn2-c2ccccc2)c1=O)NCc1ccccc1 | 6.36% |
| C=CCC(Nc1ccccc1)c1cccc(OC)c1OC (configuration not stated) | 5.76% |
| CN(C(=O)CCn1c(=S)oc2ccccc21)C1CCCCC1 | -15.3% |
| COc1ccc(NC(=O)Nc2ccc3nsnc3c2)cc1 | 20.7% |
| OC(c1ccccc1)C(CN1CCOCC1)c1ccccc1 (configuration not stated) | 6.74% |
| COc1ccc(S(=O)(=O)N(CC(=O)N/N=C/c2ccccc2C(=O)O)c2ccccc2OC)cc1 | 12.8% |
| O=S(=O)(NCCc1csc(-c2ccccc2)n1)c1cccnc1 | -1.4% |
| COc1ccc(-c2csc(Nc3ccc(O)cc3)n2)cc1 | 69.4% (active) |
| CNc1nc(Nc2ccc(C)c(Cl)c2)nc(N)c1[N+](=O)[O-] | 26.8% |
| CC(=O)NC(CC(=O)Nc1nccs1)c1ccccc1 (configuration not stated) | -8.98% |
| O=C(Nc1ccccc1C(F)(F)F)N1CCCC1c1cccnc1 (configuration not stated) | -4.25% |
| COc1ccc2c(CC(=O)OCC(=O)NC(N)=O)coc2c1 | 8.39% |
| CCc1cc(C(=O)c2ccc(OC)cc2)c(NC(=O)CN2CCN(C)CC2)s1 | 0.41% |
| O=C(N/N=C/c1ccccn1)c1cccnc1 | -27.9% |

| Structure (SMILES) | inhibition |
| --- | --- |
| Cc1ccc(NS(=O)(=O)c2ccc(C)c(NC(=O)COc3ccc4ccccc4c3)c2)c(C)c1 | -15.7% |
| Nc1nnnn1CC(=O)N/N=C/c1ccc(-c2cccc(Cl)c2)o1 | 39.1% |
| N#Cc1c(N2CCCCC2)nc(N)c2c(N)nc(SCC(=O)O)cc12 | 57.7% (active) |
| COc1ccc(NC(=O)COc2ccc(C(=O)OCC(=O)N(C)C3CCS(=O)(=O)C3)cc2OC)cc1 (configuration not stated) | -10.9% |
| Cc1cc(C)c(C2C3=C(Nc4c2c(C)nn4-c2ccccn2)c2ccccc2C3=O)c(C)c1 (configuration not stated) | 12.5% |
| Cc1ccc(N2NC(=O)/C(=C/C=C/c3ccco3)C2=O)cc1C | 6.33% |
| Cc1nn(CC(=O)Nc2ccc(C#N)cc2)c(C)c1[N+](=O)[O-] | -6.04% |
| COc1cc(OC)cc(C(=O)OCC(=O)Nc2ccc(F)cc2F)c1 | 2.79% |
| Cc1cc(C)cc(NC(=O)C2CCN(c3nc(C)cc(C)n3)CC2)c1 | -11.6% |
| CC(C)(C)c1cc(NC(=O)NN2CCOCC2)nn1-c1c(Cl)cc(Cl)cc1Cl | 2.67% |
| CC(CO)(CO)NC(=O)c1ccc(=O)[nH]n1 | 4.69% |
| Cc1ccc(OC(=O)c2c(C)nn(-c3ccccc3)c2C)cc1 | -10.1% |
| CN(C)c1ccc(Nc2c3c4c(cccc4n(C)c2=O)C(=O)c2ccccc2-3)cc1 | 104% (active) |
| CSc1sc(C(=O)NNC(=O)c2ccc(Cl)cc2)c2c1C=CCC2 | 0.01% |
| O=c1oc2ccccc2cc1-c1csc(Nc2ccc(O)cc2)n1 | 101% (active) |
| Cc1ccc(NC(=S)NC(=O)/C=C/c2ccc(Cl)cc2)cc1 | 3.6% |
| COc1ccc(NC(=S)Nc2ccccc2Cl)cn1 | 16.9% |
| CN=c1scc(-c2cc(OC)ccc2OC)n1/N=C/c1c(C)[nH]c2ccccc12 | 56.7% (active) |
| CCOC(=O)CN(C)S(=O)(=O)c1ccc(-c2cc(C(=O)OC)sc2C(F)(F)F)cc1 | 11.3% |
| COc1cccc(C2Nc3cccc4cccc(c34)N2)c1 | 34.5% |
| Cc1[nH]n(-c2ccccc2)c(=O)c1N=Nc1ccccc1C(=O)N1CCCCC1 | 11.2% |
| Cc1ccc(Nc2nc(Cl)c(C=O)s2)cc1 | 10.2% |
